# Bioassay records as filed in PubChem BioAssay.
# Shown is part of a subset that was picked to be rich in hits.
# FBPA Giardia inh: qHTS Assay for Inhibitors of Fructose-1,6-bisphosphate Aldolase from Giardia Lamblia | A8B2U2 | purified Giardia FBPA | Potency, µM (top dose mostly 59.6 µM), for the others: at the top dose activity, negative = inhibition, hits mostly inhibitors | 0.71% of 290,000 active; note: potency is the fitted concentration of half-maximal effect; % is set by controls: 0 for no effect and ±100 for the full control effect; nearly all actives have a fitted effect of over 55% in size
# Target sequence (A8B2U2 whole entry, looked up): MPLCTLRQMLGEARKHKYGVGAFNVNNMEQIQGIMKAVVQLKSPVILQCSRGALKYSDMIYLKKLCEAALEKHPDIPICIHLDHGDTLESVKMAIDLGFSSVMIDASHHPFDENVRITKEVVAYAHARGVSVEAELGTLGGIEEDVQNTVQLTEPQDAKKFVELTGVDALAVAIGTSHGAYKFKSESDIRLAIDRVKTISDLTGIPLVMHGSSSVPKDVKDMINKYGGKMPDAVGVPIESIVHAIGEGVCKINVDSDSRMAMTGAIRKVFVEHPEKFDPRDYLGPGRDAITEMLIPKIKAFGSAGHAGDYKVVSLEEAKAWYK
#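 40 nM FBPA preincubated 10 min at RT with compound (up to 57.5 uM final), then substrate plus GAPDH/TPI/NAD/arsenate coupling and diaphorase/resazurin added. Fluorescence read after 20 min at RT, 525/598 nm.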
# LmPK inhibitor: qHTS Assay for Inhibitors of Leishmania Mexicana Pyruvate Kinase (LmPK); Q27686; AID 1721, 2009; 0.37% of 290,000 active; Potency, µM (highest dose often 57.5 µM), for the others: at the top dose activity change, negative = inhibition, hits mostly inhibitors; purified LmPK, Kinase-Glo ATP luminescence, 1 h; note: potency is the fitted concentration of half-maximal effect; % is set by controls: 0 for no effect and ±100 for the full control effect
#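 Purified LmPK (0.1 nM) converted ADP (0.1 mM) to ATP with PEP (0.5 mM) in imidazole buffer pH 7.2 with KCl and MgCl2, 1 h at room temperature. ATP was read by Kinase-Glo luminescence; data normalized to uninhibited and no-enzyme controls.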
# Shiga inhibitor: A qHTS for Small Molecule Inhibitors of Shiga Toxin. Vero cells, Shiga toxin protein synthesis inhibition reporter. 9.2% of 290,000 active. inhibition, % at 38.7 µM; in the data active = inhibition mostly above about 28%, no sharp cut-off; inactive = mostly below about 43%; note: 0% is about no effect
# Cycloheximide cs: Cycloheximide Counterscreen for Small Molecule Inhibitors of Shiga Toxin. max response, %. AID 2314, 2010. 12% of 300,000 active. cell reporter, cycloheximide protein synthesis inhibition counterscreen; in the data active = max response mostly above about 13%, no sharp cut-off; inactive = mostly below about 14%; note: read at 38.3 µM for the half of the compounds with a filed dose; 0% is about no effect
# Sm TGR block: qHTS Assay for the Inhibitors of Schistosoma Mansoni Peroxiredoxins; purified TGR, DTNB reduction, TNB absorbance 405 nm; Potency, µM (doses to about 114 µM), for inactives: at the top dose activity change, negative = inhibition, most hits filed as inhibitors; 3% of 360,000 active; AID 485364, 2010; note: potency is the fitted concentration of half-maximal effect; % is set by controls: 0 for no effect and ±100 for the full control effect; nearly all actives have a fitted effect of over 60% in size
#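 Kinetic colorimetric format: TGR-catalysed, NADPH-driven DTNB reduction monitored via TNB absorbance. Enzyme dispensed at 20 nM; compound exposure 15 min at room temperature before reaction start.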
# Tb PYK inh: qHTS of Trypanosoma Brucei Inhibitors; pyruvate kinase (Trypanosoma brucei), Q57TT1; TbPYK enzyme, Kinase-Glo Plus ATP luminescence, 45 min; 0.12% of 410,000 active; Potency, µM (highest dose often 76.8 µM), without a hit: at the highest dose activity, negative = inhibition, actives largely listed as inhibitors; note: potency is the fitted concentration of half-maximal effect; % is set by controls: 0 for no effect and ±100 for the full control effect; nearly all actives have a fitted effect of over 50% in size
#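 T. brucei PYK with substrate was exposed to pin-transferred compounds across a concentration series, then started with 130 uM ADP (final). After 45 min at room temperature, Kinase-Glo Plus luminescence was read, normalized and curve-fitted.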
# The depositor's hits bear a star; ? = inconclusive; / = no result shown; + = active, no number; [ ] = remark or other dose. Unless noted, calls come from the whole dose curve; as a rule, active = well fitted curve in the direction sought with a large enough effect; inconclusive = small, poorly fitted or top-dose-only effect, or another doubt; inactive = no such curve, though single readings can be large; an effect the other way counts as inactive or inconclusive.
SMILES,FBPA Giardia inh,LmPK inhibitor,Shiga inhibitor,Cycloheximide cs,Sm TGR block,Tb PYK inh
O=C(Nc1ccc2c(c1)OCCO2)c1ccc(NC(=O)C2CCCO2)cc1 (stereo not drawn),0%,-3%,21,23*,-14%,9%
COc1ccccc1-c1cc(NC(C)=O)c2ncc(-c3cccc(C(C)=O)c3)n2c1,/,/,/,/,/,-1%
CN(C)CCCN(C(=O)c1cc2ccccc2oc1=O)c1nc2ccc(F)cc2s1,-7%,1%,20,13*,5%,-1%
C#CCCCO/N=C1/C[C@@H](O)[C@@H](O)[C@@H]2[C@@H]3C(=O)N(Cc4ccc5c(c4)OCO5)C(=O)[C@H]3CC[C@H]12,1%[12.9 µM],/,/,/,/,/
COc1ccc2oc(C(=O)OCC(=O)N3C(C)CCCC3C)c(C)c2c1 (stereo not drawn),-4%,-1%,63*,37*,-2%,0%
COc1ccc(OCC(=O)Nc2ccc(Cl)cc2)cc1,1%,2%,61*,19*,0%,-7%
S=C(N/N=C/c1ccc2c(c1)OCO2)NC1CC2CCC1C2 (stereo not drawn),-4%,1%,63*,35*,3%,1%
CCCNC(=O)Nc1nc2ccccc2s1,-3%,-2%,87*,51*,0%,1%
Cc1cc(Nc2ccccc2)nn1C(=O)c1ccc([N+](=O)[O-])cc1,-6%,4%,-7,-3,5%,-8%
COc1ccc(/C=C2\SC(=O)N(CCNC(=O)C3CCN(S(=O)(=O)c4cccs4)CC3)C2=O)cc1,0%,-4%,44*,35*,1%,1%
CCOc1ccc(Br)cc1C1C(C(=O)OC)=C(C)NC2=C1C(=O)c1ccccc12 (stereo not drawn),/,/,/,/,0%,-2%
CCN1CCc2c(sc(N)c2C#N)C1,?,-3%,-3,-1,?,-2%
CN(C)C(=O)NC1CCCCCCC1,0%,/,-6,1,/,/
COc1ccc(C(=O)N2CCC3(CC2)CN(c2ccccc2)C3)cc1,-4%,/,/,/,/,4%
CCOC(=O)C1CCN(C(=O)c2cc(COc3ccc(F)cc3F)on2)CC1,/,-4%,127*,63*,2%,-14%
CCCCOC(=O)Nc1ccc2c(C)cc(=O)oc2c1,-1%,-14%,59*,52*,-5%,-4%
COc1cccc(-c2noc(C3CCCN(C(=O)c4cccc(F)c4)C3)n2)c1 (stereo not drawn),3%,-3%,45*,35*,-4%,3%
O=[N+]([O-])c1ccc(C2Nc3cccc4cccc(c34)N2)cc1,?,-1%,-13,1,20µM*,-14%
Cc1ccc(O)c(Cn2nnc3ccccc32)c1,/,/,/,/,-11%,1%
COc1ccc2nc(SCC(=O)Nc3nccs3)[nH]c2c1,1%,2%,43*,20*,-6%,3%
O=C(Nc1ccccc1)C(=O)c1c[nH]c2ccccc12,0%,-1%,67*,31*,-3%,-4%
COc1ccc2cc(C(=O)Nc3ccccc3)sc(=O)c2c1OC,3%,-7%,34*,43*,9%,-11%
COc1cc(OC)cc(-c2nnc(SCc3c(F)cccc3Cl)o2)c1,-1%,2%,81*,44*,-13%,-11%
O=C(CSc1nc(-c2ccccc2)cs1)NC(=O)NCc1ccco1,-4%,-2%,19,25*,-36%,-6%
O=C(Nc1ccccc1C(=O)N/N=C/c1ccco1)c1ccccc1,-7%,?,+,17,-7%,-9%
SMILES,FBPA Giardia inh,LmPK inhibitor,Shiga inhibitor,Cycloheximide cs,Sm TGR block,Tb PYK inh
Cc1cc(C)nc(/N=C(\N)N2CCc3ccccc32)n1,11%,11%,88*,33*,-33%,-11%
c1cc(CNc2ccc3c(c2)OCCO3)ccn1,-24%,-3%,83*,53*,-13%,-8%
COc1ccc([C@H]2C[C@H](n3cc(COC(=O)c4ccccc4)nn3)[C@@H](O)CN2CC2CCCCC2)cc1,/,/,/,/,/,-6%
CCCN(/C=N/c1sc2c(c1C#N)CCCCC2)CCC,/,-4%,18,16,-10%,1%
O=S(=O)(Nc1cc(O)cc2cccnc12)c1ccc(Cl)s1,3.2µM*,/,-14,-11,/,/
Cc1c(NC(=O)c2cccs2)cccc1-c1nc2cc(Cl)ccc2o1,/,/,/,/,3%,4%
CC(C)(C)c1cc(OC(=O)c2ccccc2F)ccc1O,?,0%,33*,11,-4%,-1%
CC(=O)Nc1ccc2oc(-c3cc(F)c(F)cc3Cl)nc2c1,5%,1%,181*,32*,0%,-2%
Brc1ccccc1OCCCN1CCOCC1,-8%,0%,50*,32*,5%,-15%
O=C(c1ccc(CS(=O)(=O)c2ccc(Br)cc2)o1)N1CCCCCC1,8%,12%,3,-5,35µM*,-2%
Cc1cccn2c(=O)c(C(=O)NCCc3ccccc3)c(O)nc12,/,/,/,/,6%,-2%
CCOCC(=O)Nc1ccc(S(=O)(=O)Nc2nccs2)cc1,?,1%,-10,-1,0%,-9%
C/C=C(\C)c1nnc(NC(=O)OCC)s1,5%,-6%,42*,15*,8%,-8%
NCC1O[C@@H](OC2C(N)C[C@H](N)[C@@H](O[C@H]3OC(CO)C(O)C(N)C3O)C2O)C(N)C(O)C1O (stereo partly drawn),2%,/,/,/,/,5%
COC(=O)c1ccc(/C=C/C(=O)c2ccc(OC)c(OC)c2)cc1,2%,-11%,22,13,3%,-3%
CCOc1ccc(-c2cnc(N)n2C)cc1,2%,0%,16,10,-8%,-2%
CN(CC1CCCCO1)C(=O)c1cc(COc2ccc(F)cc2Cl)on1 (stereo not drawn),8%,0%,-11,-2,0%,4%
Cc1cccc(NC(=O)CN2C(=O)CSc3ccc(S(=O)(=O)N4CCCC4)cc32)c1C,/,/,/,/,0%,-2%
